# ELG1 repair inh: ELG1-dependent DNA repair inhibition; HEK293T ELG1-luciferase reporter, luminescence, 16 h; DNA damage induced by 5-fluorouridine; Potency, µM (titrated, usually from 46.1 µM), for inactives: at the top dose activity change, negative = inhibition, most hits filed as inhibitors; 2.3% of 330,000 active; further: potency means the concentration at half of the fitted maximal effect; nearly all actives have a fitted effect of over 55% in size
#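 5-Fluorouridine DNA damage + compound/DMSO, 2,000 cells/well, 16 h, 37 °C/5% CO2. ONE-Glo, 30 min RT, luminescence. Readout = decrease in reporter signal.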
# DT40 TDP1 CPT: DT40-hTDP1 cell growth loss with CPT; 12% of 420,000 active; chicken DT40 Tdp1-/-;hTDP1 cells + 20 nM CPT, ATP luminescence, 48 h; Potency, µM (doses to about 46.2 µM), for the others: top-dose activity change, negative = growth inhibition, actives largely listed as inhibitors; further: potency means the concentration at half of the fitted maximal effect; nearly all actives have a fitted effect of over 55% in size
#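 Cell growth measured by CellTiter-Glo luminescence after a minimum 48 h, 37 C compound exposure with 20 nM CPT in Tdp1-knockout DT40 cells stably expressing hTDP1, seeded 400/well; qHTS titration format.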
# IL1B secr inh: inflammasome signaling inhibition, IL-1 beta readout; THP-1 LPS/ATP IL-1B secretion, AlphaLISA, 16 h; stronger effect = lower value; activity change, % at 57.5 µM; 4.7% of 360,000 active; in the data active means activity change below about -50%; inconclusive means mostly about -30% to -49%
#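 Secreted IL-1B measured by AlphaLISA bead assay after 16 h compound exposure of THP-1 cells; compounds (final up to 57.5 uM) added 1 h before LPS (250 ng/mL) and ATP (1.25 mM) stimulation; lower signal means less secretion.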
# Giardia kill: kills Giardia lamblia | Giardia lamblia trophozoite viability | activity change, % at 7.66 µM, hits read low | 0.15% of 340,000 active | AID 540267; in the data active means activity change below about -80%; inconclusive means between about -30% and that limit;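 further: parasites exposed to compound for two days anaerobically before the ATP read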
#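 Trophozoite viability was measured as ATP-dependent luminescence, read 15-30 min after reagent addition. Before that, parasites at 100 cells/well were exposed to compounds for 48 h, anaerobically, at 37 deg C.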
# DT40 TDP1 no CPT: qHTS for Inhibitors of human tyrosyl-DNA phosphodiesterase 1 (TDP1): qHTS in cells in absence of CPT; DT40 Tdp1-/- hTDP1 cells, no CPT, ATP luminescence, 48 h; AID 686978, 2013; 15% of 420,000 active; Potency, µM (doses to about 46.2 µM), inactives show at the top dose activity change, negative = growth inhibition, most hits filed as inhibitors; further: potency means the concentration at half of the fitted maximal effect; nearly all actives have a fitted effect of over 55% in size
#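 Growth of hTDP1-complemented DT40 Tdp1-knockout cells is measured by ATP luminescence after at least 48 hr compound exposure at 37 °C, with DMSO substituting for the 20 nM CPT used in the parallel screen.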
# TDP1 inh: TDP1 (human) enzyme inhibition; Q9NUW8; AID 485290; Potency, µM (highest dose often 130 µM), for inactives: at the top dose activity change, negative = inhibition, most hits filed as inhibitors; recombinant TDP1, AlphaScreen DNA substrate cleavage; 0.28% of 350,000 active; further: potency means the concentration at half of the fitted maximal effect; nearly all actives have a fitted effect of over 40% in size
# Target sequence (Q9NUW8 whole entry, looked up): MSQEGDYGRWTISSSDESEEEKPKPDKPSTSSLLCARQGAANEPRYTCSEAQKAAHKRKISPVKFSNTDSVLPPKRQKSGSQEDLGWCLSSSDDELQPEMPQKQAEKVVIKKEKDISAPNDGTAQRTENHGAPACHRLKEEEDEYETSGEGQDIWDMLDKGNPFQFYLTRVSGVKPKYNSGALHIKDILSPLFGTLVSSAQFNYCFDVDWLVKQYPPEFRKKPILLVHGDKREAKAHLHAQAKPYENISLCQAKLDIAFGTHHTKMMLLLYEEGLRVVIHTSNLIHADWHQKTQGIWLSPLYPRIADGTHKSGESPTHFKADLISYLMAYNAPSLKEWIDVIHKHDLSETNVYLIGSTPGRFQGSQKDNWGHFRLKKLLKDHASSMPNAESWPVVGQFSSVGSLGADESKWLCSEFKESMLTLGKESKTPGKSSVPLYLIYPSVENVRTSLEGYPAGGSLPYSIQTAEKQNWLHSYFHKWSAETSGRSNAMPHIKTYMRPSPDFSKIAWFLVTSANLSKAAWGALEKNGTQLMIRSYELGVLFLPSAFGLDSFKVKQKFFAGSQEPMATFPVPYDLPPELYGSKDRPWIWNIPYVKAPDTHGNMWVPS
#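 Tdp1 1 nM final; 15 min RT w/ cpd; substrate 15 nM, 5 min; beads 10 ug/ml, 10 min; AlphaScreen read. Neg ctrl: no enzyme.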
# * marks the source's active call; other numbers are inactive results; i = inactive; ? = inconclusive; · = no result shown; [ ] = another dose, or the depositor's remark. In the library only some 19% were active in any assay of this set; here they are far more common. Unless noted, the call rests on the fitted dose curve; in most records, active means well fitted curve in the direction sought with a large enough effect; inconclusive means small, poorly fitted or top-dose-only effect, or another doubt; inactive means no such curve, though single readings can be large; an effect the other way counts as inactive or inconclusive. On the % scale 0 is the no-effect control and ±100 the full control effect.
SMILES,ELG1 repair inh,DT40 TDP1 CPT,IL1B secr inh,Giardia kill,DT40 TDP1 no CPT,TDP1 inh
CCC(C)NC(=O)C1CCN(S(=O)(=O)c2ccc(OC)cc2)CC1 (centres undefined),-1.1%,-10.8%,-11.4,19.3,-43.5%,5.1%
Cc1ccc(C(c2nnnn2CC2CCCO2)N2CCN(c3cccc(C)c3C)CC2)cc1 (centres undefined),?,?,-25.6,4.5,23.1µM*,2.3%
CCOc1ccc(C(=O)N2CCCCC2CCN2CCOCC2)cc1 (centres undefined),·,7.7%,·,·,0.3%,0.0%
N#CC1=C(Nc2ccccc2)SC=C(c2ccccc2)N=C1N1CCOCC1,17.4%,5.8µM*,-7.4,3.5,29.1µM*,4.0%
Fc1ccccc1NC(=S)NNc1ncc(C(F)(F)F)cc1Cl,?,?,-19.9,-6.2,23.1µM*,10.7%
CCOc1ccc(C2SCC(=O)N2c2c(C)n(C)n(-c3ccccc3)c2=O)cc1 (centres undefined),2.6%,7.3%,-1.6,-7.1,-2.4%,1.0%
C=C1C(=O)[C@@]23[C@H](O)C[C@@H]4C(C)(C)CC[C@H](O)[C@@]4(C)[C@@H]2CC[C@@H]1[C@H]3O,6.51µM*,1.03µM*,?,-11.4,0.82µM*,2.7%
COc1cc(OC)cc(C(=O)Nc2cccc(-c3cn4ccsc4n3)c2)c1,·,13µM*,·,·,18.4µM*,8.8%
COc1ccc(CN(C(=O)c2ccc(-c3ccccc3)[nH]2)C(C(=O)NC(C)(C)C)c2ccncc2)cc1 (centres undefined),?,?,-83.3*,5.2,?,-3.7%
Cc1cc(C)n2c(NC3CCCCC3)c(-c3ccccn3)nc2n1,·,?,43.0,·,23.1µM*,·
Cc1ccc(N2C(=O)NC(NS(=O)(=O)c3ccc(Cl)cc3)(C(F)(F)F)C2=O)cc1C (centres undefined),·,-10.3%,·,·,-10.1%,-3.2%
OC(c1ccccc1)c1nc(-c2ccc(F)c(Cl)c2)cs1 (centres undefined),·,16.4µM*,-6.5,·,-39.3%,·
COCCOC(=O)C1=C(C)NC2=C(C(=O)CC(C)(C)C2)C1c1ccc2c(c1)OCO2 (centres undefined),8.0%,5.4%,-9.0,-2.0,-8.2%,7.4%
COc1cc2c(C=O)c3c4c(cc(OC)c(OC)c4c2cc1OC)CCN3C,·,11.9µM*,·,·,11.9µM*,10.7%[56.1 µM]
CCOC(=O)CSc1nc2ccc(NC(=O)c3ccc(Cl)cc3)cc2s1,·,-27.0%,·,·,?,2.6%
OCCCn1c(C2CCCN2c2nc(-c3ccc(Cl)cc3)cs2)nc2cc(Cl)c(N3CCCCC3)cc21 (centres undefined),·,?,22.7,12.0,?,·
CC(=O)C(Cc1ccccc1)NC(=O)COC(=O)c1cc(S(=O)(=O)N2CCOCC2)ccc1F (centres undefined),·,12.7%,-4.8,·,12.8%,·
Cc1ccc(/C=C2/C(=N)N3N=C(CC(=O)N4CCCC4)SC3=NC2=O)o1,20.2%,?,6.3,12.7,?,-0.9%
COc1ccc(NC(=O)c2cccc3cccnc23)cc1S(N)(=O)=O,0.0%,1.5%,?,-24.1,-13.7%,·
Cc1cc(C)c(Cn2c3ccccc3c3cnn(CC(=O)NC4CCCCCC4)c(=O)c32)c(C)c1,·,-21.9%,·,·,?,0.0%
C/C(=N\NC(=O)C(=O)Nc1ccc(C)cc1)c1ccncc1,3.9%,?,17.7,13.5,9.2µM*,6.7%
CN1CCN(C(=O)c2cc([N+](=O)[O-])ccc2Cl)CC1,8.9%,-6.8%,19.7,8.3,1.4%,·
COc1cc2nc(CN3CCN(C(c4ccccc4)c4ccccc4)CC3)[nH]c(=O)c2cc1OC,-14.0%,·,·,·,·,·
Cn1cc(SCC(=O)N2CCOCC2)c2ccccc21,?,14.7%,14.6,-9.4,-9.4%,6.5%
Cc1[nH]nc(N=CC2=C(O)CC(c3ccco3)CC2=O)c1-c1ccc(Cl)cc1 (centres undefined),?,?,?,10.2,-23.3%,2.0%
O=C(O)c1cn(-c2ccc(F)cc2)c2cc(N3CCNCC3)c(F)cc2c1=O,·,?,-12.8,27.4,16.4µM*,6.8%[56.1 µM]
CCOc1ccc(C(=O)Nc2cccc(NC(=O)c3ccco3)c2)cc1Cl,·,?,·,·,16.4µM*,0.4%[12.3 µM]
